# Compounds without any hit were thinned out: in the full panel of roughly 79,000, 15% have a hit. Values without a mark were called inactive. Activity calls are given as the source filed them. Rule as the data show it: active = growth inhibition above about 70%; inactive = the rest.
# Test: NCI Yeast Anticancer Drug Screen. Data for the wt1 strain (AID 149);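 also: 0% = growth of vehicle-treated wt1 cultures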
# Conditions: S. cerevisiae wt1 strain (SPY 50644) growth inhibition, active compounds read high
# Procedure: Growth inhibition of yeast strains with defined genetic alterations is measured as a screen for potential anti-cancer activity. Selected strains with alterations in DNA damage repair or cell cycle control were exposed to compounds and growth inhibition was measured relative to vehicle treated controls. The strain used in this assay is wt1
SMILES,growth inhibition (at 1.2 µM) [%],growth inhibition (at 3.7 µM),growth inhibition (at 11.0 µM),growth inhibition (at 33.0 µM),growth inhibition (at 100.0 µM)
C#CC1=CC(=O)C(OC)=CC1=O,-2,-1%,23%,90% (active),98% (active)
COc1cc(C(C)(C)C)cc(OC)c1C(O)(c1c(OC)cc(C(C)(C)C)cc1OC)c1c(OC)cc(C(C)(C)C)cc1OC,4,42%,93% (active),94% (active),91% (active)
c1cc2ccc3cc4ncccc4c4ccc(c1)c2c34,-2,3%,9%,54%,75% (active)
O=C(O)/C=C\C(=O)NNc1ccc(Br)cc1,2,97% (active),99% (active),99% (active),99% (active)
O=C(O)[C@H]1[C@@H](C2CCCCC2)O[C@@H](C2CCCCC2)O[C@H]1C(F)(F)F,-3,0%,0%,0%,1%
O=c1oc(C(C(F)(F)F)C(F)(F)F)nc2ccccc12,4,24%,20%,23%,27%
CCCCCCCCCCCCOC1C(COCCN2CCCC2)OC2OC(C)(C)OC21 (stereo not given),23,15%,93% (active),99% (active),99% (active)
CC1C=CN(N(C)C)C2=C1C(=O)c1cnccc1C2=O (stereo not given),-1,7%,47%,83% (active),96% (active)

# — PubChem BioAssay (NCI)
